Calls of active or inactive are those of the source. How the source made its calls: active means hit-call score of the fitted dose curve at least 0.9, where 1 is the maximum; inactive means score below 0.9.

Read-out in the experiment: urokinase plasminogen activator (uPA), PLAU (gene 5328)
The experiment is described as follows: BSK_KF3CT_uPA: BioMAP Diversity Plus: KF3CT Assay for urokinase plasminogen activator (uPA) Biomarker Activity (AID 2283075). The note with it: primary human keratinocytes with fibroblasts; actives raise or lower the signal. On the procedure:
BSK_KF3CT is a cell-based, multiplexed-readout assay that uses keratinocytes and foreskin fibroblasts, a human skin primary cell co-culture, with measurements taken at 24 hours after chemical dosing in a 96-well plate.BSK_KF3CTA is an assay component measured in the BSK_KF3CT assay. It measures uPA antibody related to regulation of gene expression using ELISA technology.Data from the assay component BSK_KF3CTA was analyzed into 1 assay endpoint. This assay endpoint, BSK_KF3CTA, was analyzed with bidirectional fitting relative to DMSO as the negative control and baseline of activity. Using a type of binding reporter, gain or loss-of-signal activity can be used to understand changes in the signaling as they relate to the gene PLAU. Furthermore, this assay endpoint can be referred to as a primary readout, because this assay has produced multiple assay endpoints where this one serves a signaling function. To generalize the intended target to other relatable targets, this assay endpoint is annotated to the protease intended target family, where the subfamily is serine protease.
The levels of cell surface (or secreted, indicated by the prefix "s") biomarker endpoints were measured by ELISA. Overt cytotoxicity to cells in confluent adherent cultures (all systems other than the BT system) was assessed by measuring total protein levels using sulforhodamine B (SRB) staining in parallel cultures at the time of biomarker measurements, indicated as SRB endpoints. For proliferation assays for adherent cell types, individual cell types are cultured at sub-confluence and relative cell numbers quantified by SRB staining at time points optimized for each system (48 h: 3C and CASM3C systems; 72 h: BT and HDF3CGF systems; 96 h: SAg system). SRB was performed by staining cells with 0.1% SRB after fixation with 10% TCA and reading wells at 560 nm.Viability and proliferation of PBMC (T cells) was quantified by Alamar Blue reduction for the SAg and BT systems. For PBMC viability (referred to as PBMC Cytotoxicity within the assay endpoint names), cells were plated (75,000/well in a 96-well plate) and then chemical samples added for 1 h before addition of activators, SEB and TSST-1 (20 ng/mL final concentration each). Cells were incubated for 90 h. Then, Alamar Blue (20 uL/well) (Invitrogen, Cat DAL1100) was added for 6 h, and the plates were read with a fluorescence microplate reader at 546/580 nm (excitation/emission). For PBMC proliferation, cells were plated and activated as above but incubated for only 16 h prior to addition of Alamar Blue. Plates were read after 6 h.
Turning to `COc1cccc(-c2ccc(/C=C\CN3CCCCCC3)cc2Cl)c1`, the half-maximal activity concentration (AC50) was 33.5 µM (active).
Take `Cc1ccc(S(=O)(=O)O)cc1C`: the result was inactive.
Same read-out and setting: in the case of `C[C@](N)(Cc1ccc(O)c(O)c1)C(=O)O` it was “inactive”.
For `CCOC(=O)CC(CC(=O)OCC)(OC(C)=O)C(=O)OCC`, the outcome was inactive.
Still for that read-out and setting: in the case of `CCCN(C1CCN(C(=O)C2CCNCC2)CC1)[C@@H]1CCc2ccc(OC)cc2C1` it was “inactive”.
With `CNCc1ccc(NC(=O)c2c[nH]c3c2C(=O)CCC3)cc1`, the outcome was inactive.
Same read-out and setting: in the case of `O=C1CCCCCN1` it was “inactive”; in that of `CC/C(=C\C(=N/O)C(N)=O)C(C)[N+](=O)[O-]` (stereo not given), “inactive”.
Same read-out and setting: in the case of `CC(=O)OC[C@H]1O[C@@](COC(C)=O)(O[C@H]2O[C@H](COC(C)=O)[C@@H](OC(C)=O)[C@H](OC(C)=O)[C@H]2OC(C)=O)[C@@H](OC(C)=O)[C@@H]1OC(C)=O` it was “inactive”.
Same read-out and setting: in the case of `Cc1ccc(N)cc1O` it was “inactive”; in that of `CCCCC(CC)COC(=O)CCCCCCCCC(=O)OCC(CC)CCCC` (stereo not given), “inactive”.
As for `Nc1ccc(Nc2ccccc2)cc1`, the outcome was inactive.
As to `Cc1ccc(O)cc1`, the outcome was inactive.
Consider `COC(=O)CC(=O)OC`, for which the result was inactive.
Consider `CC(C)=CCCC(C)CCO` (stereo not given), for which the result was inactive.
`CC(=O)OCCC(C)C`: the result was inactive.
The same measure, in the same setting: in the case of `CC(=O)c1ccc2c(c1)[C@H](NC(=O)c1ccc(F)cc1)[C@@H](O)C(C)(C)O2` it was “inactive”; in that of `CC(C)=CCCC(C)=CC=O`, “inactive”; in that of `Clc1nc(Cl)c(Cl)c(Cl)c1Cl`, “inactive”.
Same read-out and setting: in the case of `CC(O)CN(CCN(CC(C)O)CC(C)O)CC(C)O` (stereo not given) it was “inactive”; in that of `Oc1ccc2c(c1)-c1ccccc1C2`, “inactive”.
On the same count and under the same terms, in the case of `Cn1c(=O)cc(Oc2ccc(F)cc2F)c2cnc(NCC(C)(C)O)nc21` it was “inactive”.
Turning to `O=C(O)c1cc(N=Nc2ccc(S(=O)(=O)Nc3ccccn3)cc2)ccc1O`, the result was inactive.
Same read-out and setting: in the case of `COC(=O)c1ccccc1O` it was “inactive”; in that of `CC(C)(O)c1coc(S(=O)(=O)NC(=O)Nc2c3c(cc4c2CCC4)CCC3)c1`, “inactive”.
Turning to `CCCCCCc1ccc(O)cc1O`, the AC50 was 31.6 µM (active).
On the same count and under the same terms, in the case of `O=C(CCCCCCCCc1cccnc1)N1CCC(C=C(c2ccccc2)c2ccccc2)CC1` it was 15.7 µM (active).
The same measure, in the same setting: in the case of `COc1ccc2sc(C(=O)Nc3nnn[nH]3)c(OC(C)C)c2c1` it was 29.5 µM (active).
Regarding `O=c1n(CC2CO2)c(=O)n(CC2CO2)c(=O)n1CC1CO1` (stereo not given), the outcome was inactive.
The same measure, in the same setting: in the case of `CCCCCCCCO` it was “inactive”; in that of `Cc1c(-c2cccnc2)c2ccccc2n1CCCCC(=O)O`, “inactive”; in that of `CCOCCO`, “inactive”.
On the same count and under the same terms, in the case of `COc1ccc(/C=C/S(=O)(=O)NC(=O)c2ccc(C)cc2Cl)cc1` it was “inactive”; in that of `Fc1ccccc1[C@@H](F)COC1CCC(Nc2ncnc3[nH]ncc23)CC1` (stereo not given in full), “inactive”; in that of `COCCOCCOCCOC`, “inactive”.
On the same count and under the same terms, in the case of `COCCOc1cc2cc(C(=O)NC3CCN(C(C)C)CC3)n(CC(=O)Nc3ccc(Cl)cn3)c2cn1` it was “inactive”; in that of `C1N2CN3CN1CN(C2)C3`, “inactive”; in that of `NC(=O)NO`, “inactive”.
Regarding `O=C(O)CC(O)C(=O)O` (stereo not given), the result was inactive.
On to `O=c1[nH]c2ccc(S(=O)CCN3CCC(Cc4ccc(F)cc4)CC3)cc2o1` (stereo not given), for which the outcome was inactive.

The values above are taken from PubChem BioAssay (EPA / NIEHS).
